From ChEMBL document CHEMBL1961873, “Compounds: GSK PKIS; Assays: Nanosyn kinase panel” (2012)

Each compound was assayed against Fibroblast growth factor receptor 2 (Homo sapiens) (UniProt P21802). Conditions: at 0.1 µM.
Sequence of Fibroblast growth factor receptor 2 (Homo sapiens) (P21802 22-821 limits assumed): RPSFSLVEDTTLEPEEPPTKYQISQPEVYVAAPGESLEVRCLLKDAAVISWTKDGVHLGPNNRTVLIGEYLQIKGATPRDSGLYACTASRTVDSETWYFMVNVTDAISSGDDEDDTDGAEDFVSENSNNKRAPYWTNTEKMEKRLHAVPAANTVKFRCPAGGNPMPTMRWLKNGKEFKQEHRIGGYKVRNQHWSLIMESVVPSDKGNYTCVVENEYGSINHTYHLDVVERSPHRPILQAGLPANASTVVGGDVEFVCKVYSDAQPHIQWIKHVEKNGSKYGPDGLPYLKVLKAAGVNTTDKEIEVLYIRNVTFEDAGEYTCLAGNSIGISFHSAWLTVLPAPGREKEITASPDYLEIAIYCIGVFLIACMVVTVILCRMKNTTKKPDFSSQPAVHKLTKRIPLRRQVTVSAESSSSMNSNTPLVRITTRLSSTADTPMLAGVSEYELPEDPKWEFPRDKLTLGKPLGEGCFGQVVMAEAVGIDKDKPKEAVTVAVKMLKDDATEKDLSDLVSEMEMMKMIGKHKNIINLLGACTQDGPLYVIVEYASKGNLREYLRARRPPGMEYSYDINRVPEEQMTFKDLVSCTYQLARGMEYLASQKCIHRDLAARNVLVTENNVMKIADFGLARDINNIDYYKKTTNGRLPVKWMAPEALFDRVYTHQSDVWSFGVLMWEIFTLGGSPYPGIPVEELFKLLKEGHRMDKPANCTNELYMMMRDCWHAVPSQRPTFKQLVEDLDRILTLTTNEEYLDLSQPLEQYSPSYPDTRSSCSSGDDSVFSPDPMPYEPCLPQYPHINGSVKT
For `O=C1Nc2ccc(C(=O)c3ccco3)cc2C1=Cc1cc(Cl)c(O)c(Cl)c1`, the inhibition was 6.09%.
With `COc1cc2c(cc1Nc1nc(N3CCc4ccccc43)c3cc[nH]c3n1)N(C(=O)CN(C)C)CC2` the inhibition was 0.56%.
In the case of `CCc1cccc(NC(=O)Nc2ccc(Oc3ccc4nc(NC(=O)OC)[nH]c4c3)cc2)c1`, the inhibition is reported as 3.25%.
`CCN1CCC(CC(=O)Nc2n[nH]c3nc(-c4cccs4)c(Br)cc23)CC1` gave an inhibition of -4.3%.
`Cc1ccc(NC(=O)c2ccnc(N3CCCC3)c2)cc1-c1ccc(C(=O)NCC2CC2)cc1` was tested, and the inhibition was 1.81%.
`CCn1c(-c2nonc2N)nc2c(C#CC(C)(C)O)nc(CN3CCCC3)cc21` showed an inhibition of -0.04%.
`COc1cc(C)c(NC(=O)CN(C)C)cc1Nc1nc(Nc2cccc(F)c2C(N)=O)c2cc[nH]c2n1` was tested, and the inhibition was 0.12%.

These compounds were tested against Fibroblast growth factor receptor 2 (Homo sapiens) (UniProt P21802). Conditions: at 1 µM.
For `Nc1nc(-c2ccccn2)c(-c2ccc3ncccc3n2)s1`, the inhibition was 7.02%.
`Fc1cccc(COc2ccc(Nc3ncnc4cc(-c5ccc[nH]5)sc34)cc2Cl)c1` showed an inhibition of 0.05%.
`COc1cccc(-n2ncc3c(N/N=C/c4cccc(F)c4)ncnc32)c1` showed an inhibition of -0.48%.
For `CCn1c(-c2nonc2N)nc2c(C#CC(C)(C)O)nc(OC[C@@H](N)c3ccccc3)cc21`, the inhibition was 0.85%.
`COc1ccc(-c2coc3ncnc(N)c23)cc1` gave an inhibition of 10.1%.
`Cc1cccc(-c2n[nH]cc2-c2ccc3ncccc3n2)n1` gave an inhibition of 5.35%.
For `Nc1ncnc2occ(-c3ccc(NC(=O)Nc4cc(C(F)(F)F)cc(C(F)(F)F)c4)cc3)c12`, the inhibition was 68.8%.
`[O-][S+]1CCN(Cc2ccc(-c3ccc4ncnc(Nc5ccc(OCc6ccccc6)c(F)c5)c4c3)o2)CC1` was tested, and the inhibition was 3.9%.
`Nc1nc(-c2ccc3c(c2)C(=Cc2cc(Br)c(O)c(Br)c2)C(=O)N3)cs1` was tested, and the inhibition was 1.88%.
`CC1=C(C(=O)Nc2ccc3[nH]ncc3c2)C(c2ccc3ccccc3c2)CC(=O)N1` (stereo not given) gave an inhibition of 31.6%.
`CS(=O)(=O)CCNCc1ccc(-c2ccc3ncnc(Nc4ccc(OCc5ccccc5)c(Cl)c4)c3c2)o1` was tested, and the inhibition was 5.46%.
`c1cnn2ncc(-c3ccnc(Nc4ccc5c(c4)OCCO5)n3)c2c1` was tested, and the inhibition was 15.9%.
For `CN1CCC(C(=O)Nc2n[nH]c3nnc(-c4ccccc4)cc23)CC1`, the inhibition was 5.58%.
Compound `Cn1cc(C=C2C(=O)Nc3cccnc32)c2ccccc21` has an inhibition of 42.2%.
Compound `Cc1nnc(-c2ccc(C)c(-c3ccc(C(=O)Nc4cccc(C#N)c4)cc3)c2)o1` has an inhibition of 4.97%.
With `CNC(=O)c1cncc(/C=C/c2c(Cl)cccc2Cl)c1` the inhibition was 7.15%.
For `N#Cc1c(NC(=O)c2cccc3ccccc23)sc2c1CCCC2`, the inhibition was 4.84%.
For `CCn1c(-c2nonc2N)nc2cnc(Oc3cccc(NC(=O)c4ccc(OCCN5CCOCC5)cc4)c3)cc21`, the inhibition was 3.45%.
`COc1ccccc1Nc1ncc(-c2ccccc2)o1` gave an inhibition of 13.7%.
For `COc1ccc(COc2ccc(Cc3cnc(N)nc3N)cc2OC)cc1`, the inhibition was 6.83%.
For `CS(=O)(=O)Nc1ccc(N/C=C2\C(=O)Nc3ccccc32)cc1`, the inhibition was 27.1%.
`CC1=C(C(=O)Nc2ccc3[nH]ncc3c2)C(c2ccc(Cl)c(Cl)c2)CC(=O)N1` (stereo not given) showed an inhibition of 20.4%.
`COc1cc2ncn(-c3cc(O[C@@H](C)c4ccccc4Cl)c(C(N)=O)s3)c2cc1OC` gave an inhibition of 21.9%.
`NS(=O)(=O)c1cccc(-c2ccc3c(NC(=O)C4CC4)n[nH]c3c2)c1` showed an inhibition of -1.15%.
For `Nc1ncnc2occ(-c3ccc(NC(=O)Nc4cccc(C(F)(F)F)c4)cc3)c12`, the inhibition was 52.5%.
With `CS(=O)(=O)CCNCc1ccc(-c2ccc3ncnc(Nc4ccc(OCc5cccc(F)c5)c(C(F)(F)F)c4)c3c2)o1` the inhibition was 4.51%.
In the case of `O=C1Nc2ccc(C(=O)c3ccco3)cc2C1=Cc1cc(Cl)c(O)c(Cl)c1`, the inhibition is reported as 25.8%.
`COc1cc2c(cc1Nc1nc(N3CCc4ccccc43)c3cc[nH]c3n1)N(C(=O)CN(C)C)CC2` was tested, and the inhibition was 6.55%.
`CCc1cccc(NC(=O)Nc2ccc(Oc3ccc4nc(NC(=O)OC)[nH]c4c3)cc2)c1` showed an inhibition of 8.89%.
Work on `CCN1CCC(CC(=O)Nc2n[nH]c3nc(-c4cccs4)c(Br)cc23)CC1` yielded an inhibition of -0.25%.
Work on `Cc1ccc(NC(=O)c2ccnc(N3CCCC3)c2)cc1-c1ccc(C(=O)NCC2CC2)cc1` yielded an inhibition of 7.09%.
For `CCn1c(-c2nonc2N)nc2c(C#CC(C)(C)O)nc(CN3CCCC3)cc21`, the inhibition was 0.42%.
`COc1cc(C)c(NC(=O)CN(C)C)cc1Nc1nc(Nc2cccc(F)c2C(N)=O)c2cc[nH]c2n1` showed an inhibition of 4.39%.
